Paper PMC4336329 (PLoS ONE, 2015)
In all, about 310,000 compounds went through this assay and about 2,200 (0.71%) showed an effect of 50% or more. The effect is printed as a negative number. The sample holds strong results, similar compounds and a random draw of the others, so the mix is not that of the screen.

target: human ether-à-go-go-related gene (hERG) potassium channel (human, UniProt Q12809); experiment: primary screen, population patch clamp on CHO cells stably expressing hERG; higher = less effect of the substance
Sequence (Q12809 whole entry, looked up): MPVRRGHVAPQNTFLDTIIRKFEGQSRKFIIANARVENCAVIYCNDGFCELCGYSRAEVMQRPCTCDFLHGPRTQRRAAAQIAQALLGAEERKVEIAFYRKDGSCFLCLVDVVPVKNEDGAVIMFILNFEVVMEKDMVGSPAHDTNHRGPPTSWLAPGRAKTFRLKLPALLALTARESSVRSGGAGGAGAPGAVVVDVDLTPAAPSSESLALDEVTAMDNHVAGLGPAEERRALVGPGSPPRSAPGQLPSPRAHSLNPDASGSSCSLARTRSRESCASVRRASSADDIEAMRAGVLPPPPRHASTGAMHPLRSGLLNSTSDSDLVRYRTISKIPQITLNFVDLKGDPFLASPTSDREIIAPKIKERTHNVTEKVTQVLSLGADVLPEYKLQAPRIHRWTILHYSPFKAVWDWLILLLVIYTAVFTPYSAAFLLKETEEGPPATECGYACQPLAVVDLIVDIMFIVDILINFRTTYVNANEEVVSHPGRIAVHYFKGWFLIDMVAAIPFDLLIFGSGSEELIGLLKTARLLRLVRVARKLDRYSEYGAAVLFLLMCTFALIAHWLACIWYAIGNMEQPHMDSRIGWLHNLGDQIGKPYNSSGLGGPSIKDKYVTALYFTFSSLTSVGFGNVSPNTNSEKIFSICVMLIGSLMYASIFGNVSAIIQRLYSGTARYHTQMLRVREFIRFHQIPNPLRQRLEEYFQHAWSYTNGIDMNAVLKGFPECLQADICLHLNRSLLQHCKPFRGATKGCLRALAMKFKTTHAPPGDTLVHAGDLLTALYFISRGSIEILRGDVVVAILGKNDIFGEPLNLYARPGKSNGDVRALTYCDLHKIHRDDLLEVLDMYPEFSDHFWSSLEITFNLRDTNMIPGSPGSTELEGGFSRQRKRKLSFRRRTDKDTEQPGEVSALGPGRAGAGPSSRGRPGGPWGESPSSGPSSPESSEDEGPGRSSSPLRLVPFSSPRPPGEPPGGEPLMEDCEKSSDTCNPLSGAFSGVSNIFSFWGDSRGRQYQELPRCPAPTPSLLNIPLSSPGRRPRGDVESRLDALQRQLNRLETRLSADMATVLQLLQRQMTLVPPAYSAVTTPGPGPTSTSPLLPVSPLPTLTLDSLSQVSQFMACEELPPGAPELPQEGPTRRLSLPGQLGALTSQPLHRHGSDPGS

Structure (SMILES) | hERG current change (%, negative = inhibition) at 1uM [%]
CCOC(=O)C1(Cc2ccccc2)CCCN(Cc2ccc(OCC)c(CO)c2)C1 (centres unmarked) | 4.54
O=C(/C=C/c1ccccc1)Nc1cc(S(=O)(=O)N2CCOCC2)ccc1N1CCCC1 | 15.7
CC(C)(C)c1nc(NCC2CCCO2)c2nnn(Cc3ccccc3)c2n1 (centres unmarked) | 13.9
CC1CC(C)CN(C(=S)Nc2ccc(OC(F)F)cc2)C1 (centres unmarked) | -45.1
Cc1c(C(=O)N2CCN(C(=O)c3ccco3)CC2)sc2nc(-c3ccc(F)cc3)cn12 | -56.7
O=[N+]([O-])c1ccc(N2CCN(c3cccc(Cl)c3)CC2)cn1 | -59.8
Cc1ccc(Sc2ncccc2C(=O)O)cc1C | 15.6
CCOc1cc(/C=N/NC(=O)c2cccnc2)cc(Br)c1OCC(N)=O | -69.4
CCCC(=O)Nc1ccccc1NC(=O)CN(C)S(=O)(=O)c1ccccc1 | 9.94
CC1CCC(C(C)C)C(OC(=O)COC(=O)c2ccccc2N)C1 (centres unmarked) | 4.58
O=C(CN1CCN(c2cccc(Cl)c2)CC1)Nc1ccc([N+](=O)[O-])cc1C(=O)Nc1ccccc1F | 11.4
O=C(CNS(=O)(=O)c1ccc(Br)s1)NCCc1ccc(Cl)cc1 | 16.1
Cc1cc(-c2nn(-c3ccccc3F)cc2CN2CCN(c3ccncc3)CC2)c(C)s1 | -69.3
CCOC(=O)C1(CCc2ccccc2)CCN(Cc2ccc(C(=O)OC)cc2)CC1 | -86.1
O=S(=O)(c1ccccc1)N1CCN(c2ccnc3cc(Cl)ccc23)CC1 | -79.9
CCC1CCCCN1C(=O)Nc1cc(Cl)ccc1OC (centres unmarked) | 15.2
CCCCNC(=O)N1CCN(c2ccccc2OC)CC1 | 5.81
C=CCc1cc(Cl)ccc1OCCCn1ccnc1.O=C(O)C(=O)O | 7.27
CCOc1ccc(-c2nc(CN3CCCC(C(=O)N4CCOCC4)C3)c(C)o2)cc1 (centres unmarked) | -5.79
Cc1ccc(N2CC(C(=O)Oc3cccc(N4C(=O)CCC4=O)c3)CC2=O)cc1 (centres unmarked) | -8.29
Cc1cc(C)n2nc(NCc3cccc(Br)c3)nc2n1 | -32.1
O=C(NCCCN1CCOCC1)/C(=C/c1ccc(F)cc1)NC(=O)c1ccccc1 | -46.5

Structure (SMILES) | hERG current change (%, negative = inhibition) at 1uM [%]
Clc1ccc2c(N3CCCC3)ccnc2c1 | -25.9
Cc1ccc(C)c(Oc2coc3cc(O)ccc3c2=O)c1 | 0.658
Cl.Nc1nc(N2CCN(c3ccccn3)CC2)nc2ccccc12 | -52.8
CC(=O)Oc1ccc(/C(C)=N/N2CCN(Cc3ccc(C)cc3)CC2)cc1 | -69.8
O=C(CCCOc1ccc(Cl)cc1)NC1CCCCC1 | 12.5
Cc1ccc(NC(=S)NC(=O)CC2CC(C)(C)OC2=O)cc1 (centres unmarked) | 8.78
COc1ccc(OC)c(NC(=O)CSc2nnc(CNC(=O)COc3ccc(Cl)cc3)o2)c1 | 2.4
CC1(C)CC(=O)c2cc(OCC(=O)NCCCN3CCN(c4ccccc4F)CC3)ccc2O1 | -26
CCOc1cc(CO)cc(Br)c1OCC(=O)Nc1ccccc1C | 6.36
O=C1CC(=C2c3ccccc3-c3ccccc32)C(=O)N1CCN1CCN(c2cccc(Cl)c2)CC1 | 7.4
CC(=O)c1ccc(S(=O)(=O)N2CCN(CC(=O)Nc3ccccc3C(=O)NC3CC3)CC2)cc1 | -43.4
OCCC1CN(Cc2cccn2-c2ncccn2)CCN1C1CCCC1 (centres unmarked) | 0.978
COCCNC(=S)N(CCN(C)C)Cc1cc2cc3c(cc2[nH]c1=O)OCO3 | 15.5
c1ccc2c(c1)OCCOCCOCCOCCOc1ccccc1OCCOCCOCCO2 | -11.5
COC(=O)c1nn(-c2cccc(C(F)(F)F)c2)ccc1=O | 8.73
CCCC(=O)Nc1nc2c(C)c(Cl)ccc2s1 | 6.64
Cc1occc1-c1nnc(SCC(=O)Nc2ccccc2)n1CCc1ccccc1 | -20.1
CC(=O)Nc1cccc(C(=O)OCC(=O)NC(C)c2ccc(F)cc2)c1 (centres unmarked) | 16.1
c1ccc(-c2nc(N3CCOCC3)c3ccccc3n2)nc1 | 5.13
CCN(CC)C(=O)Cn1cc(S(=O)(=O)CC(=O)N2CCOCC2)c2ccccc21 | 7.45
COc1ccc(CCC(=O)Nc2nc3ccccc3[nH]2)cc1 | 5.78
Cc1cc(Br)ccc1OCCOCCN1CCCC1.O=C(O)C(=O)O | -9.41
